Reference: the supplement of paper PMC9446081
Hit rate of the full screen: of about 39,000 compounds, about 220 (0.56%) showed activity. Only a selection was taken, and actives are over-represented in it overall.

Test system: Escherichia coli K-12 BW25113
Test: relative growth (OD600 normalised to plate interquartile mean) (fraction); higher = less growth inhibition, active = 0.2 or less
Conditions: 50 µM; LB; incubation time: overnight (16-24 h)
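Also: Wild-type cells incubated without shaking, value is the mean of two biological replicates.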

SMILES | relative growth
C[C@@H]1CN([C@H](C)CO)C(=O)c2cccc(NS(=O)(=O)c3cn(C)cn3)c2O[C@@H]1CN(C)CC1CCCCC1 | 0.98 (inactive)
C[C@@H](O)c1cccc(C(F)(F)F)c1 | 0.986 (inactive)
COc1cc2c(cc1OC)C(=O)C(CC1CCN(Cc3ccccc3)CC1)C2.Cl (stereo not given) | 0.0489 (active)
COc1ccc2cc1Oc1ccc(cc1)C[C@H]1c3c(cc4c(c3Oc3cc5c(cc3OC)CCN(C)[C@@H]5C2)OCO4)CCN1C | 0.993 (inactive)
C[C@H]1CCCCO[C@H](CN(C)S(=O)(=O)c2cn(C)cn2)[C@@H](C)CN([C@@H](C)CO)C(=O)c2cc(NS(=O)(=O)c3cn(C)cn3)ccc2O1 | 0.995 (inactive)
CC(C)(O/N=C(\C(=O)N[C@@H]1C(=O)N2C(C(=O)O)=C(C[n+]3ccccc3)CS[C@H]12)c1csc(N)n1)C(=O)O | 0.0433 (active)
Cc1noc(C)c1S(=O)(=O)Nc1ccc2c(c1)CC(=O)N([C@H](C)CO)C[C@@H](C)[C@H](CN(C)Cc1ccncc1)O2 | 0.995 (inactive)
C[C@@H]1CN([C@@H](C)CO)C(=O)Cc2cc(NC(=O)Nc3ccccc3)ccc2O[C@@H]1CN(C)Cc1ccc(Oc2ccccc2)cc1 | 0.967 (inactive)
O=C(NO)c1ccc(C(=O)N/N=C/[C@H](O)[C@@H](O)[C@H](O[C@@H]2O[C@H](CO)[C@H](O)[C@H](O)[C@H]2O)[C@H](O)CO)cc1 | 0.996 (inactive)
COc1nc(C)nc(Cl)c1NC1=NCCN1 | 1.03 (inactive)
Cn1nnnc1SCC1=C(C(=O)[O-])N2C(=O)C(NC(=O)C(O)c3ccccc3)C2SC1.[Na+] (stereo not given) | 0.0463 (active)
Cc1nn(C)cc1NC(=O)C[C@@H]1CC[C@@H]2[C@H](COc3ccc(NC(=O)C4CCOCC4)cc3C(=O)N2C)O1 | 0.986 (inactive)
C[C@H]1CCCCO[C@@H](CN(C)C(=O)NC2CCCCC2)[C@@H](C)CN([C@@H](C)CO)C(=O)c2cc(NC(=O)c3ccccc3)ccc2O1 | 1.03 (inactive)
Cc1noc(C)c1S(=O)(=O)Nc1ccc2c(c1)C(=O)N([C@H](C)CO)C[C@@H](C)[C@H](CN(C)S(=O)(=O)c1ccc(Cl)cc1)O2 | 1 (inactive)
Cc1cc(=S)oc2ccccc12 | 0.943 (inactive)
Cn1c(=O)cnn(CCCCN2CCN(c3ncccn3)CC2)c1=O | 0.987 (inactive)
C[C@@H]1CN([C@@H](C)CO)C(=O)CCCn2nncc2CO[C@@H]1CN(C)C(=O)c1ccc(N2CCN(C)CC2)cc1 | 0.987 (inactive)
C[C@H](O)C#Cc1ccc2c(c1)O[C@H](CN(C)C(=O)Cc1ccccn1)[C@H](C)CN([C@@H](C)CO)S2(=O)=O | 1.01 (inactive)
CN(C)C(=O)[C@H]1C[C@@H]2CCN(S(C)(=O)=O)C[C@H]2O1 | 0.988 (inactive)
